Results on seven molecules are retold here after PubChem BioAssay (NCATS).

A short description of experiment [1]: Quantitative High-Throughput drug screen in 47 multiple myeloma cell lines against the NCATS MIPE library collection: PE2_PLB cell viability assay (AID 1919869). Note: nearly all actives have a fitted effect of over 35% in size. The procedure, abridged:
(§1)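 Viability after 48 h drug exposure was measured as ATP-dependent luminescence. Cells, 500 per well, sat at 37 °C under 5% CO2; DMSO wells set 100%, media-only wells 0%.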

A short description of experiment [2]: Quantitative High-Throughput drug screen in 47 multiple myeloma cell lines against the NCATS MIPE library collection: PCM6_Riken cell viability assay (AID 1919870). Note: nearly all actives have a fitted effect of over 30% in size. The method in brief: as §1
Experiment [3] can be described thus: Quantitative High-Throughput drug screen in 47 multiple myeloma cell lines against the NCATS MIPE library collection: RPMI8226_ATCC cell viability assay (AID 1919871). Note: nearly all actives have a fitted effect of over 30% in size. The procedure, abridged: as §1
The nature of experiment [4]: Quantitative High-Throughput drug screen in 47 multiple myeloma cell lines against the NCATS MIPE library collection: OPM2_DSMZ cell viability assay (AID 1919872). Note: nearly all actives have a fitted effect of over 30% in size. The procedure, abridged:
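Myeloma cell lines, 500 cells per well, exposed to MIPE 4.0 library compounds for 48 h at 37C, 5% CO2. Viability from ATP by CellTiter-Glo luminescence; normalised to DMSO (100%) and media-only (0%) wells.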

Experiment [5] can be described thus: Quantitative High-Throughput drug screen in 47 multiple myeloma cell lines against the NCATS MIPE library collection: KMS11_JCRBsus cell viability assay (AID 1919873). Note: nearly all actives have a fitted effect of over 50% in size. The method in brief: as §1
Experiment [6] is described as follows: Quantitative High-Throughput drug screen in 47 multiple myeloma cell lines against the NCATS MIPE library collection: KMS28BM_JCRB cell viability assay (AID 1919874). Note: nearly all actives have a fitted effect of over 35% in size. The method in brief: as §1
The nature of experiment [7]: qHTS drug screen for cell cycle checkpoint inhibitors in PARPi-resistant BRCA-mutant ovarian cancer cell lines. (AID 1963452; calls by dose curve). The note with it: PEO1/OlaR viability, CellTiter-Glo luminescence, 96 h; for Z-AUC: stronger effect = lower value. The procedure, abridged:
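PEO1, PEO4 and PEO1/OlaR ovarian cancer cells, 600 per well, exposed 96 h at 37C to a dilution series. Viability read by CellTiter-Glo luminescence, normalized to DMSO and empty wells; activity summarized as Z-AUC.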
(In general: In qHTS, concentration-response curves come from the screen itself.)

Experiment [8] in a line: qHTS for identification of novel therapeutic agents for treatment of microphthalmiaassociated transcription factor (MiT) renal cell carcinoma (RCC) (AID 1963991; calls by dose curve;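 for z-score: curves scaled with 100% = DMSO viability and 0% = empty wells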). The note with it: CellTiter-Glo, 48 h; for Potency: active = Z-AUC below -0.8 in all three lines; for z-score: stronger effect = lower value. The procedure, abridged: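 UOK109/UOK124/UOK145 (TFE3 fusions, three partners); 500 cells/well; MIPE v4.0, 1912 cpds, 11 conc.; 48 h, 37 C; CellTiter-Glo, 15 min RT; lum. Norm.: DMSO 100%, empty 0%.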

Experiment [9] is described as follows: qHTS profiling for inhibitors of Plasmodium falciparum proliferation (AID 504749). Note: nearly all actives have a fitted effect of over 60% in size. The following applies: P. falciparum in erythrocytes, SYBR Green DNA, 72 h. The procedure, abridged:
(§2)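 Readout was DNA-dye fluorescence from lysed cultures, ex 485/em 535 nm. Parasitized red cells had grown 72 h with compound; data scaled between 0.29 uM artemisinin and DMSO wells and corrected using vehicle-only plates.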

For experiment [10], the system named is 3D7. The description is as above. The note with it: P. falciparum in erythrocytes, SYBR Green DNA, 72 h; series mostly up to 28.7 µM. The method in brief:
as §2

Experiment [11] relates to 7G8. The description is as above. The following applies: P. falciparum in erythrocytes, SYBR Green DNA, 72 h; series mostly up to 28.7 µM. The method in brief:
as §2

Experiment [12] deals with AA1029. The experiment is described as above. The following applies: P. falciparum in erythrocytes, SYBR Green DNA, 72 h; series mostly up to 28.7 µM. The procedure, abridged:
as §2

The test system of experiment [13] is AS120. The experiment is described as above. The following applies: P. falciparum in erythrocytes, SYBR Green DNA, 72 h; series mostly up to 28.7 µM. The method in brief:
as §2

Experiment [14] has as its system ATS189. The experiment is described as above. The note with it: P. falciparum in erythrocytes, SYBR Green DNA, 72 h; series mostly up to 28.7 µM. The method in brief: as §2
Experiment [15] deals with ATS95. The description is as above. The following applies: P. falciparum in erythrocytes, SYBR Green DNA, 72 h; series mostly up to 28.7 µM. The procedure, abridged:
as §2

The subject of experiment [16] is C2A. Described as above. The note with it: P. falciparum in erythrocytes, SYBR Green DNA, 72 h; series mostly up to 28.7 µM. The method in brief: as §2
Experiment [17] concerns CP185. The experiment is described as above. The following applies: P. falciparum in erythrocytes, SYBR Green DNA, 72 h; series mostly up to 28.7 µM. The procedure, abridged:
as §2

Experiment [18] relates to CP192. The experiment is described as above. The following applies: P. falciparum in erythrocytes, SYBR Green DNA, 72 h; series mostly up to 28.7 µM. The procedure, abridged:
as §2

Experiment [19] relates to CP194. The description is as above. The note with it: P. falciparum in erythrocytes, SYBR Green DNA, 72 h; series mostly up to 28.7 µM. The procedure, abridged: as §2
[20] abbreviates: measured here: PEO1 parental Z-AUC.
Where [21] appears, read: TFE3-RCC UOK109 viability, measured here: UOK109 Z-AUC.
Where [22] appears, read: TFE3-RCC viability, measured here: UOK124 Z-AUC.
Where [23] appears, read: TFE3-RCC viability, measured here: UOK145 Z-AUC.

Each structure is given as a SMILES string. Inconclusive results are not listed. The source made the active and inactive calls. Unless noted, calls come from the whole dose curve; as a rule, active = well fitted curve in the direction sought with a large enough effect; inconclusive = small, poorly fitted or top-dose-only effect, or another doubt; inactive = no such curve, though single readings can be large; an effect the other way counts as inactive or inconclusive.
Potency is the fitted concentration of half-maximal effect.

`c1ccc2c(CCNc3ccc(Nc4ccncc4)cc3)c[nH]c2c1`: the Potency in [1] is 16600 nM (active); in experiment [2], 20900 nM (active); in experiment [3], 20900 nM (active); in experiment [5], 14800 nM (active); in [6] it was 11800 nM (active); in experiment [7], 1230 nM (active). Besides, the Potency entry in experiment [4] was “inactive”. The Z-AUC is -1.4 in experiment [7] (setting [20]) and -1.17 in [7] (measured here: PEO4 Z-AUC).

Regarding `C=CC(=O)Nc1cccc(Oc2nc(Nc3ccc(N4CCN(C)CC4)cc3)ncc2Cl)c1`, the Potency in experiment [1] is 5900 nM (active); in experiment [2], 16600 nM (active); in [3], 14800 nM (active); in experiment [4], 11800 nM (active); in experiment [5], 1050 nM (active); in [8] (TFE3-RCC UOK109 viability), 833 nM (active). For the same molecule, the values for the Z-AUC in experiment [7], in [7] (setting [20]) and in experiment [7] (measured here: PEO4 Z-AUC) were -0.847 (inactive), -0.559 and -0.604, respectively. For the same molecule, the z-score in experiment [8] (setting [21]) is -2.72; in experiment [8] (setting [22]) it was -0.851; in experiment [8] (setting [23]), -2.36.

`Cc1cc(Nc2nc(N[C@@H](C)c3ccc(F)cc3)c(C#N)cc2F)n[nH]1`: the Potency in experiment [1] was 935 nM (active); in [2], 16600 nM (active); in [3] it was 11800 nM (active); in [4], 4690 nM (active); in experiment [5], 469 nM (active). Further, the Z-AUC in [7] is 0.0536 (inactive); in experiment [7] (setting [20]), -0.395; in experiment [7] (measured here: PEO4 Z-AUC), -0.871.

As to `C[C@@H]1COC(Nc2ccc3ncnc(Nc4ccc(OCc5nccs5)c(Cl)c4)c3c2)=N1`, the Potency was 4180 nM (active) in [1]; 2960 nM (active) in experiment [2]; 33200 nM (active) in experiment [3]; 26400 nM (active) in experiment [4]; 18700 nM (active) in [5]; 13800 nM (active) in experiment [7]. For the same molecule, the Z-AUC was -1.34 in [7] (setting [20]) and -1.07 in [7] (measured here: PEO4 Z-AUC).

With `Cc1ccc(-c2ncn(-c3ccc(Nc4nccc(-c5cccc(N6CCOCC6)c5)n4)cc3)n2)cn1`, the Potency in [1] is 372 nM (active); in [2] it was 37.2 nM (active); in experiment [3], 132 nM (active); in [4], 296 nM (active); in experiment [5], 74.3 nM (active); in [6], 74.3 nM (active). In addition, the Potency in [8] (TFE3-RCC UOK109 viability) is 264 nM (active). Also, the z-score in [8] (setting [21]) is -1.3; in experiment [8] (setting [22]) it was -2.07; in experiment [8] (setting [23]) it was -1.38.

For `CC(=O)OCC(=O)[C@@]1(O)[C@H](C)C[C@H]2[C@@H]3C=C(C)C4=Cc5c(cnn5-c5ccccc5)C[C@]4(C)[C@@H]3[C@@H](O)C[C@@]21C`, the Potency in experiment [1] was 8330 nM (active); in experiment [2], 3320 nM (active); in [3], 4180 nM (active); in [4], 20900 nM (active). Besides, the Z-AUC in experiment [7] is -0.679 (inactive); in [7] (setting [20]) it was 0.732; in [7] (measured here: PEO4 Z-AUC), -0.158.

`CC[C@H]1CN2CCc3cc(OC)c(OC)cc3[C@H]2C[C@@H]1C[C@@H]1NCCc2cc(OC)c(OC)cc21`: the Potency in [1] is 296 nM (active); in [2] it was 166 nM (active); in [3] it was 148 nM (active); in [4], 418 nM (active); in experiment [5] it was 166 nM (active); in [6], 235 nM (active). Further, the Potency in experiment [8] (TFE3-RCC UOK109 viability) is 166 nM (active); in [9] (parasite line A) it was 316 nM (active); in experiment [9] (parasite line B), 282 nM (active); in experiment [10], 224 nM (active); in experiment [11], 126 nM (active); in [12], 316 nM (active). Further, the Potency in experiment [13] is 316 nM (active); in experiment [14], 708 nM (active); in [15] it was 282 nM (active); in experiment [16] it was 224 nM (active); in experiment [17] it was 316 nM (active); in experiment [18], 536 nM (active). Moreover, the Potency in [19] is 601 nM (active). In addition, the z-score was -1.94 in [8] (setting [21]), -1.32 in experiment [8] (setting [22]) and -3.58 in experiment [8] (setting [23]).
